Test results: PubChem BioAssay AID1159580 (chemical genetic matrix, 2015)
“And” between values parts separate entries of the source, which are not always exact repeats. Equal values may be shown once. The campaign covered roughly 5,500 compounds. About 2,000 (36%) were called active. Inconclusive results (about 18%) are left out. No stated cut-off is given here; in the data, active means normalized growth mostly below about 0.91 (no sharp cut-off); inconclusive means no clear call, values can overlap the other calls; inactive means mostly above about 0.92. Some of the results follow.

Assay: chemical genetic growth profiling, strain panel (AID 1159580);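 further: tested at 20 µM; growth read once vehicle control cultures reached saturation at 30 °C; 1 = growth at the plate median or of vehicle wells; lower values mean less growth of the strain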
Settings: S. cerevisiae deletion strains, growth OD

Measured: normalized growth

Nc1c2c(nc3ccccc13)CCCC2
inactive: locus YAL013W, strain DEP1, active compounds read low 1.02 | locus YAL021C, strain ccr4, active compounds read low 0.985 | locus YAL026C, strain drs2, active compounds read low 0.975 | locus YAL030W, strain snc1, active compounds read low 1.01 | locus YAL040C, strain CLN3, active compounds read low 1.02 | locus YBL061C, strain skt5, active compounds read low 0.984 | locus YBR009C, strain hhf1, active compounds read low 0.978 | locus YBR021W, strain FUR4, active compounds read low 0.853 | locus YBR023C, strain chs3, active compounds read low 0.993 | locus YBR171W, strain sec66, active compounds read low 0.959 | locus YBR229C, strain ROT2, active compounds read low 1.02 | locus YBR231C, strain swc5, active compounds read low 0.981 | locus YBR279W, strain paf1, active compounds read low 1 | locus YCL011C, strain gbp2, active compounds read low 1 | locus YCL016C, strain dcc1, active compounds read low 1.01 | locus YCL029C, strain bik1, active compounds read low 1.02 | locus YCL069W, strain vba3, active compounds read low 0.989 | locus YCR088W, strain abp1, active compounds read low 0.993 | locus YDL005C, strain med2, active compounds read low 0.977 | locus YDL035C, strain GPR1, active compounds read low 1.01 | locus YDL040C, strain nat1, active compounds read low 0.989 | locus YDL074C, strain BRE1, active compounds read low 1.01 | locus YDL101C, strain DUN1, active compounds read low 1.02 | locus YDL134C, strain PPH21, active compounds read low 1 | locus YDL185W, strain tfp1, active compounds read low 1.01 | locus YDL192W, strain arf1, active compounds read low 1.01 | locus YDR001C, strain nth1, active compounds read low 0.983 | locus YDR069C, strain doa4, active compounds read low 0.936 | locus YDR101C, strain arx1, active compounds read low 1.02 | locus YDR137W, strain rgp1, active compounds read low 1.02 | locus YDR150W, strain NUM1, active compounds read low 1.02 and 0.999 | locus YDR159W, strain sac3, active compounds read low 0.939 | locus YDR162C, strain NBP2, active compounds read low 1.02 | locus YDR195W, strain ref2 0.963 | locus YDR297W, strain sur2, active compounds read low 0.986 | locus YDR318W, strain mcm21, active compounds read low 1.01 | locus YDR334W, strain swr1, active compounds read low 0.974 | locus YDR335W, strain msn5, active compounds read low 0.992 | locus YDR388W, active compounds read low 1 | locus YDR392W, strain spt3, active compounds read low 0.939 | locus YDR502C, strain sam2, active compounds read low 1.02 | locus YEL003W, strain gim4, active compounds read low 0.973 | locus YEL037C, strain rad23, active compounds read low 0.978 | locus YEL061C, strain CIN8 (second series), active compounds read low 0.983 | locus YEL061C, strain CIN8, active compounds read low 1.01 | locus YER002W, strain NOP16, active compounds read low 0.997 | locus YER015W, strain faa2, active compounds read low 0.987 | locus YER016W, strain bim1, active compounds read low 0.994 | locus YER110C, active compounds read low 1.02 | locus YER111C, strain swi4, active compounds read low 0.988 | locus YER155C, strain BEM2 (second series), active compounds read low 0.902 | locus YER155C, strain BEM2, active compounds read low 1 | locus YER167W, strain BCK2, active compounds read low 1.01 | locus YFR010W, strain ubp6, active compounds read low 0.944 | locus YGL078C, strain dbp3, active compounds read low 1.02 | locus YGL086W, strain mad1, active compounds read low 1.01 | locus YGL167C, strain pmr1, active compounds read low 0.978 | locus YGL173C, strain kem1, active compounds read low 0.958 | locus YGL227W, strain vid30, active compounds read low 0.993 | locus YGL240W, strain doc1, active compounds read low 0.946 | locus YGL248W, strain PDE1, active compounds read low 1.02 | locus YGL253W, strain hxk2, active compounds read low 0.96 | locus YGR078C, strain PAC10, active compounds read low 0.992 | locus YGR135W, strain pre9, active compounds read low 0.987 | locus YGR229C, strain SMI1, active compounds read low 1.02 | locus YGR252W, strain gcn5, active compounds read low 0.977 | locus YHR013C, strain ard1, active compounds read low 0.867 | locus YHR027C, strain rpn1, active compounds read low 0.968 | locus YHR030C, strain SLT2, active compounds read low 1.01 and 0.987 | locus YHR079C, strain IRE1 (second series), active compounds read low 1.02 | locus YHR079C, strain IRE1, active compounds read low 1 | locus YHR094C, strain hxt1, active compounds read low 1.02 | locus YHR129C, strain ARP1, active compounds read low 1.02 | locus YHR142W, strain chs7, active compounds read low 1 | locus YHR200W, strain rpn10, active compounds read low 1.01 | locus YIL066C, strain RNR3, active compounds read low 1.02 | locus YIL073C, strain SPO22, active compounds read low 1.14 | locus YIL125W, strain kgd1, active compounds read low 1.02 | locus YIR030C, strain dcg1, active compounds read low 1.02 | locus YJL092W, strain hpr5, active compounds read low 0.983 | locus YJL095W, strain BCK1 (second series), active compounds read low 0.991 | locus YJL095W, strain BCK1, active compounds read low 1.01 and 1 | locus YJL115W, strain asf1, active compounds read low 0.981 | locus YJL129C, strain trk1, active compounds read low 0.997 | locus YJL134W, strain LCB3, active compounds read low 1.01 | locus YJL154C, strain vps35, active compounds read low 0.974 | locus YJL164C, strain tpk1, active compounds read low 1.01 | locus YJL166W, strain qcr8, active compounds read low 0.992 | locus YJL168C, strain set2, active compounds read low 1.01 | locus YJL187C, strain SWE1 (second series), active compounds read low 1.01 | locus YJR043C, strain POL32, active compounds read low 1.04 | locus YJR066W, strain TOR1, active compounds read low 0.987 | locus YJR075W, strain HOC1, active compounds read low 0.976 | locus YKL009W, strain mrt4, active compounds read low 1.01
